Source: PubChem BioAssay
The full list was thinned out, with hits kept by preference.
FBPA Giardia inh = blocks Giardia fructose-bisphosphate aldolase activity | A8B2U2 | purified Giardia FBPA | actives 0.71% (n = 290,000) | Potency, µM (series often up to 59.6 µM), hits mostly inhibitors; further: nearly all actives have a fitted effect of over 55% in size
Target sequence (A8B2U2 whole entry, looked up): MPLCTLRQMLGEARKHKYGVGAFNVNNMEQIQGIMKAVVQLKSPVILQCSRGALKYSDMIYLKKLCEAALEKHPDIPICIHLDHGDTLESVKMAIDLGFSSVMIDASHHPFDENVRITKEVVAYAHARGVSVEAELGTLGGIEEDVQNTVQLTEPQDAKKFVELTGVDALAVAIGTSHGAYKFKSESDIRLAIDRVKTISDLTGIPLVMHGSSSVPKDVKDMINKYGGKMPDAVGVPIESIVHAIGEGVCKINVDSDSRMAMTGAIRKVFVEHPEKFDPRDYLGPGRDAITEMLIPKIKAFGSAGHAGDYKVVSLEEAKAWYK
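Giardia FBPA (40 nM reagent) was preincubated 10 min at RT with compound (up to 57.5 uM final), then substrate plus GAPDH/TPI/NAD/arsenate coupling system with diaphorase/resazurin was added; resorufin fluorescence (525/598 nm) was read after 20 min.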
Cruzain inh Det = cruzain (T. cruzi) inhibition with detergent | purified cruzain, Z-FR-AMC fluorescence, 0.01% Triton | Potency, µM, hits mostly inhibitors | actives 0.43% (n = 200,000) | P25779; further: nearly all actives have a fitted effect of over 40% in size
Target sequence (P25779 123-467 limits assumed): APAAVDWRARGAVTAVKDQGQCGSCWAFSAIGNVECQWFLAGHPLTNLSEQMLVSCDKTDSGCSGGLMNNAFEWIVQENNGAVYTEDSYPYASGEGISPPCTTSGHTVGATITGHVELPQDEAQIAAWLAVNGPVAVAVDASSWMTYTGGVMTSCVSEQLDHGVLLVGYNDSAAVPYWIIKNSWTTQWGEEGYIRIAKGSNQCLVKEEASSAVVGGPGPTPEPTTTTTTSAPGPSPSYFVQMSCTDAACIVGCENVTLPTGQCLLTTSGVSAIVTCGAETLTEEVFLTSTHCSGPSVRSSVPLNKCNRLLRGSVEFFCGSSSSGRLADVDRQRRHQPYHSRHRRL
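Detergent-containing run (0.01% Triton X-100) in acetate buffer pH 5.5 with 5 mM DTT: enzyme at 1.5 nM final, 15 min compound preincubation at room temperature, then 2 uM Z-FR-AMC substrate. Activity taken as 60 s fluorescence increase at 360/450 nm.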
Cruzain noTriton = inhibitors of Trypanosoma cruzi cruzain without detergent; P25779; purified cruzain, Z-FR-AMC fluorescence, no detergent; Potency, µM, hits mostly inhibitors; actives 2.3% (n = 200,000); AID 1476; further: nearly all actives have a fitted effect of over 40% in size
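Purified cruzain at 1.5 nM, pre-incubated 15 min with compound at room temperature in 100 mM sodium acetate pH 5.5, 5 mM DTT, 0.00005% Triton X-100. Reaction started with 2 uM Z-FR-AMC; AMC fluorescence increase over 60 s gives rate.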
A number is an active result; n = inactive; u = inconclusive; x = no result given; [ ] = remark or other dose. The call rests on the fitted dose curve; in most records, active means well fitted curve in the direction sought with a large enough effect; inconclusive means small, poorly fitted or top-dose-only effect, or another doubt; inactive means no such curve, though single readings can be large; an effect the other way counts as inactive or inconclusive.

SMILES | FBPA Giardia inh | Cruzain inh Det | Cruzain noTriton
COc1cccc(-n2c(SCC(=O)N3CCc4ccccc43)nc3c([nH]c4ccccc43)c2=O)c1 | x | n | u
Cc1cc(C(=O)CSc2nc(N)cc(=O)[nH]2)c(C)n1CCc1ccc(F)cc1 | n | n | 25µM
CCCC(C)NC(=O)c1cc(C(=O)OC)cc([N+](=O)[O-])c1 (stereo not given) | n | n | n
Cc1c(N)c(C(C)(C)C)cc(C(C)(C)C)c1[N+](=O)[O-] | n | n | n
CCc1oc(C(=O)O)cc1COC | n | n | n
Cc1ccc(NC(=O)Cn2nc(-c3ccccc3)nc(Cc3ccc(Cl)cc3)c2=O)cc1 | x | n | 25µM
O=C(O)C[C@H](S)C(=O)O | x | n | n
O=c1oc2cc(OCc3ccc(F)cc3F)ccc2cc1-c1ccc2ccccc2n1 | n | n | 13µM
CN(Cc1cc(C(C)(C)C)cc(Br)c1O)Cc1cc(C(C)(C)C)cc(Br)c1O | x | n | n
CCCCOc1ccc(CNC(=O)NS(=O)(=O)c2ccc(OCC)cc2)cc1 | n | n | 20µM
CCCC/C=C/C(NC(=O)c1ccc(-c2ccccc2)cc1)c1ccccc1 (stereo not given) | n | n | 16µM
COc1ccc(C=O)cc1OC | x | n | n
CN(C)S(=O)(=O)c1ccc(C(=O)Nc2cc(S(=O)(=O)Nc3ccccc3Cl)ccc2N2CCCCC2)cc1 | n | n | 25µM
COc1ccc2c(c1)CCc1c(C(=O)Nc3cc(OC)c(Cl)cc3OC)noc1-2 | x | n | n
C#CCn1c(=NC(=O)c2ccc(Br)s2)sc2cc(NC(C)=O)ccc21 | n | n | n
N#Cc1nc(-c2ccco2)oc1N1CCN(c2cccc(Cl)c2)CC1 | n | n | u
Cc1cc(C(=O)CSc2nnnn2-c2ccccc2)c(C)n1CCc1ccccc1 | n | n | n
Cc1cccc(Nc2nnc(SCC(=O)Nc3cccc(S(=O)(=O)N4CCCCC4)c3)s2)c1 | n | n | 13µM
CCOc1ccc(CNC(=O)c2ccc3c(c2)c(C)c(C)n3Cc2ccc(Cl)cc2)cc1 | x | n | 10µM
Cc1sc(NC(=O)/C=C/c2ccc(C(C)C)cc2)c(C#N)c1C | n | n | 25µM
CC(C)C12CC[C@@]3(CC[C@H]4[C@@](C)(CCC[C@]4(C)C(=O)O)[C@@H]3C1)[C@@H](CN)C2 | x | n | n
C/C(CCc1ccc2c(c1)OCO2)=N\N=C(/N)SC1CC(=O)N(c2ccccc2F)C1=O (stereo not given) | u | n | 15.8µM
CCc1ccc(-n2nc(C)c3c(C(=O)Nc4cc(OC)cc(OC)c4)cc(C)nc32)cc1 | x | n | n
Cc1ccc(C(=O)Nc2nnc(-c3ccco3)o2)cc1C | u | n | n
CCOC(=O)c1cnc(-n2nc(C)cc2C)nc1N(C)C | n | n | n
SMILES | FBPA Giardia inh | Cruzain inh Det | Cruzain noTriton
COc1ccc(N(C(=O)c2cccc(C)c2)S(=O)(=O)c2ccc(Cl)cc2)cc1 | x | n | n
C[Si](C)(c1ccc(C(=O)O)cc1)c1ccc(C(=O)O)cc1 | x | n | n
CCOC(=O)c1sc(NC(=O)Nc2ccccc2F)nc1C | n | n | n
Cc1nn(-c2ccccc2)c(N2CCCC2)c1/C=N/NC(=O)c1cc2ccccc2cc1O | n | n | 16µM
Cc1ccc(NC(=O)/C(C#N)=C/c2cc(C)n(-c3ccc(N4CCOCC4)c([N+](=O)[O-])c3)c2C)c(C)c1 | n | n | u
COc1cccc(CNC(=O)c2c(C)nn(-c3cccc(C)c3)c2-n2cccc2)c1 | x | n | n
Cc1ccc(NS(=O)(=O)c2cccs2)nc1 | n | x | x
CCOC(=O)/C=c1\s/c(=C\c2ccc(C(F)(F)F)cc2)c(=O)n1CC(=O)NCc1ccco1 | n | n | u
Cc1sc2ncnc(SCC(=O)c3ccc4c(c3)OCCO4)c2c1-c1ccccc1 | n | n | 32µM
COc1ccc(NC(=O)Cn2c(C(C)C)nc(C)cc2=O)cc1Cl | n | x | x
COc1ccc(-c2nc3cnc(N4CCN(C)CC4)nc3n(C)c2=O)cc1 | n | n | n
CCCOC(=O)[C@@H]1[C@@H](C(=O)O)[C@H]2CC[C@@H]1O2 | x | n | n
Cc1ccc(C)c(NS(=O)(=O)c2ccc3c(c2)Cc2cc(S(=O)(=O)Nc4cc(C)ccc4C)ccc2-3)c1 | n | n | 7.9µM
Cc1nc2cccnc2n1-c1cccc(C(=O)NCc2ccc(OC(C)C)cc2)c1 | x | n | n
Cc1ccc(C)c2sc(NC(=O)c3ccc(N4C(=O)CCC4=O)cc3)nc12 | n | n | 20µM
Cc1ccc(-c2cn3c(n2)sc2cc(C(=O)N4CCCCC4)ccc23)cc1 | x | n | n
COC(=O)c1sc2nc(SCc3ccccc3C)n(N)c(=O)c2c1C | n | n | 32µM
CC/C(=C(\c1ccccc1)c1ccc(OCCN(C)C)cc1)c1ccc(O)cc1 | x | n | n
O=C(NNC(=O)c1cc(-c2ccccc2)nc2ccccc12)Nc1cccc(Cl)c1 | n | n | 20µM
O=c1[nH]c2ccccc2c(O)c1-[n+]1ccccc1 | n | x | x
COC(=O)[C@@H](Cc1c[nH]c2ccccc12)NC(=O)c1ccc2c(c1)OCO2 | n | x | x
CN(C)c1ccc(CNC(=O)c2cccn2-c2nnc(N3CCCCC3)s2)cc1 | x | n | n
COc1ccc(C(=O)NC(=S)Nc2nnn(C)n2)cc1 | 1.8µM | n | n
COC(=O)c1ccc(NC(=O)CC2C(=O)N(c3cccc(OC)c3)C(=O)N2Cc2cccc(OC)c2)cc1 (stereo not given) | x | n | n
Cc1nn(Cc2c(F)c(F)c(F)c(F)c2F)c(C)c1NC(=O)c1cccc(COc2ccc(Cl)cc2)c1 | n | n | n
SMILES | FBPA Giardia inh | Cruzain inh Det | Cruzain noTriton
Cc1cc(C)cc(NC(=O)C(Cc2ccccc2)NS(=O)(=O)c2ccc3c(c2)CCC(=O)N3)c1 (stereo not given) | x | n | n
CCC(=O)N1CCc2cc(S(=O)(=O)NC(Cc3ccccc3)C(=O)Nc3ccc(Cl)cc3)ccc21 (stereo not given) | x | n | n
CC(C)[C@H](NC(=O)[C@H](CCC(N)=O)NC(=O)CNC(=O)[C@@H]1CCCN1C(=O)[C@H](Cc1ccc(O)cc1)NC(=O)CN)C(=O)O | n | x | x
Cc1cc2ccccc2n1CCNC(=O)C1CCCCC1 | n | n | n
COc1ccc(N(CC(=O)Nc2cc(C)ccc2C)S(=O)(=O)c2ccc(OC)c(OC)c2)cc1 | x | n | n
CCn1cc(C(=O)NCc2ccc(C)cc2)c(=O)c2cc(S(=O)(=O)N3CCCCCC3)ccc21 | x | n | u
Cc1ccc(-c2csc(N=C(N)N)n2)cc1 | n | x | x
CCOC(=O)c1sc(N(Cc2ccccc2)C(=O)COC(=O)c2ccccc2O)nc1C | n | n | n
Cc1cc(C)c(S(=O)(=O)N2CCC(n3c(C(F)(F)F)nc4cccnc43)CC2)c(C)c1 | x | n | n
CSc1ccc(CCNC(=O)c2ccc3c(c2)c(C)c(C)n3Cc2ccc(F)cc2)cc1 | x | n | 15.8µM
C/C(CC(=O)Nc1ccc(Cl)cc1Cl)=N\NC(N)=S | n | 10µM | 7.9µM
Cc1cccc(NC(=O)CSc2nnc(NC(=O)CN3CCCCC3)s2)c1 | n | n | n
